# Data published in PMC5700166.
# Where a chain is given by its changes, count along the chain named.
# How the values were obtained:
# Assay in all cases: protein-binding microarray (PBM); PBM: ~300 nM protein, 6 mM HEPES pH 7.8, 80 mM KCl, 0.5 mM EDTA, 0.5 mM EGTA, 6% glycerol, 35 ng/ul poly-dIdC, 1% milk, 1 h, room temperature; Ap Aiptasia and Nv Nematostella (sea anemones) / Co Capsaspora / Aq Amphimedon (sponge) / Dm Drosophila / Hu human; RHD is the Rel homology domain; high values mean tight binding
# Conditions in all cases: dsDNA, one strand shown
# GST-Ap-NF-kB RHD = target: T1, GST-Ap-NF-kB RHD (Exaiptasia pallida (Aiptasia), UniProt A0A913YAJ5 2-422)
# T1 sequence: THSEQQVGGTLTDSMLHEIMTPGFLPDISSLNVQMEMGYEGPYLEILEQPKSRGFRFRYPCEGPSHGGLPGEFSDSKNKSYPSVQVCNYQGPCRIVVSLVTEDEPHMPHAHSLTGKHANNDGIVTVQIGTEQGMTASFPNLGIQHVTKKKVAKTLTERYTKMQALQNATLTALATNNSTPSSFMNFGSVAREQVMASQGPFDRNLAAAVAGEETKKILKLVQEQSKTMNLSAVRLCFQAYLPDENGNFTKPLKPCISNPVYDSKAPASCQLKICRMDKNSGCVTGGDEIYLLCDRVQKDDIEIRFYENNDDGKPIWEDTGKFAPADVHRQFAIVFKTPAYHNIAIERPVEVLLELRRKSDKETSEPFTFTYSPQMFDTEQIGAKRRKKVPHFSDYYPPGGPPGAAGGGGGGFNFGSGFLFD
# [1] = target: T2, GST-Nv-NF-kB (Cys allele) (Nematostella vectensis, UniProt E5G601 2-411)
# T2 sequence: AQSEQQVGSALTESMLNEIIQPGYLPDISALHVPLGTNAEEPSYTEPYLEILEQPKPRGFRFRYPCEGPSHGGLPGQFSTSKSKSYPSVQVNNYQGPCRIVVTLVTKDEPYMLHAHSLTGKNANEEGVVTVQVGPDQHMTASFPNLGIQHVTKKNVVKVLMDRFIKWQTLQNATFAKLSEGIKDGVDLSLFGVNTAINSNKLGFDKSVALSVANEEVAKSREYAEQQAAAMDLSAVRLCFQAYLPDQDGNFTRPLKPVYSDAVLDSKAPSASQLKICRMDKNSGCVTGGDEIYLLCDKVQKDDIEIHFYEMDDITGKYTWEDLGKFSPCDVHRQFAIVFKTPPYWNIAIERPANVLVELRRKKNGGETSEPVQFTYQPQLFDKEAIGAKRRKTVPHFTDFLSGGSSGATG
# [2] = target: T3, GST-Nv-NF-kB (Ser allele) (Nematostella vectensis, UniProt A7UNT2 2-411)
# T3 sequence: T2 sequence with Q21R, C66S, S207N, E215Q, V217A, E225K, A268E, D399E
# GST-Co-NF-kB = target: T4, GST-Co-NF-kB (Capsaspora owczarzaki, UniProt F1ARL5 200-546)
# T4 sequence: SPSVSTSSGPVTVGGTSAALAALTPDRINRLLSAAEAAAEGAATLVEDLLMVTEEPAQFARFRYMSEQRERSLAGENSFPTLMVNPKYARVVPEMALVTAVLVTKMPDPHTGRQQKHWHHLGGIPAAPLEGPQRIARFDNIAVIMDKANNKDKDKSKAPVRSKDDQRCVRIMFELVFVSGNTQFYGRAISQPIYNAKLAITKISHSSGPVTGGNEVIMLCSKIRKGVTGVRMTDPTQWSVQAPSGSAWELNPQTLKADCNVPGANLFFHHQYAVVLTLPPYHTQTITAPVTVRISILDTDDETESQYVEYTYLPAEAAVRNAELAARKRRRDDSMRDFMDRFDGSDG
# GST-Dm-Relish = target: T5, GST-Dm-Relish (Drosophila melanogaster, UniProt Q94527 99-473)
# T5 sequence: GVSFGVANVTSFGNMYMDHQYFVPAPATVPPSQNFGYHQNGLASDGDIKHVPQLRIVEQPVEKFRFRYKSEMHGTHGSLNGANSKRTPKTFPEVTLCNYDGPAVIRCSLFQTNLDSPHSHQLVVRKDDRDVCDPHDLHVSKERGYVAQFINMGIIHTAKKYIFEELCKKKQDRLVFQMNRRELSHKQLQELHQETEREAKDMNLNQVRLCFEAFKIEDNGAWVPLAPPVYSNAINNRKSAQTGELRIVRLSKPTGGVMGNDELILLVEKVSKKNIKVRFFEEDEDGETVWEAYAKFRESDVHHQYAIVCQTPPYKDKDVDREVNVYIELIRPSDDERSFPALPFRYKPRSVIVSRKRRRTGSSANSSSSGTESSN
# GST-Aq-NF-kB = target: T6, GST-Aq-NF-kB (Amphimedon queenslandica, UniProt A9Y5G7 2-389)
# T6 sequence: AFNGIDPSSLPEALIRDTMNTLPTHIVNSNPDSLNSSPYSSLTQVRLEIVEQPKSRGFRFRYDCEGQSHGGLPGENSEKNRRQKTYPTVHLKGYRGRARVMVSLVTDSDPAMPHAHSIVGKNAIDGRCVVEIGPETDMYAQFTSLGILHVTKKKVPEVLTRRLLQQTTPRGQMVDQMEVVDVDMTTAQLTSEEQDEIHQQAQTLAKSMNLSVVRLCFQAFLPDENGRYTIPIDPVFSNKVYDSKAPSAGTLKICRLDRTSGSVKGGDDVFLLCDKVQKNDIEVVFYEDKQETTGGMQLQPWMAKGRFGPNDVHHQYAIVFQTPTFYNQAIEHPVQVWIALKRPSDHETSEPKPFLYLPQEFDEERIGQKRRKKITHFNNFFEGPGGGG
# GST-Hu-p50 = GST-Hu-p50 (Homo sapiens, UniProt P19838 7-356)
# GST-Hu-p50, sequence (P19838 7-356): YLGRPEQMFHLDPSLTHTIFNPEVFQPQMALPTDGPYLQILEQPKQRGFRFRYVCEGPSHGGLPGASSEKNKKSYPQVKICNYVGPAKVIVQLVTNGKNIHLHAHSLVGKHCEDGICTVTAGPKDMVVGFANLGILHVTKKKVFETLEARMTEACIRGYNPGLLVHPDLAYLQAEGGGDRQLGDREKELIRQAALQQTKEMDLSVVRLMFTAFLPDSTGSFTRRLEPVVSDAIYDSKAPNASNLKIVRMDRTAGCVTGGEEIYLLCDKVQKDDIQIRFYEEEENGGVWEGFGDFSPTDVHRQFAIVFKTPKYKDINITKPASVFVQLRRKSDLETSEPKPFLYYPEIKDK
Sequence,binding signal (GST-Ap-NF-kB RHD),binding signal [1],binding signal [2],binding signal (GST-Co-NF-kB),binding signal (GST-Dm-Relish),binding signal (GST-Aq-NF-kB),binding signal (GST-Hu-p50)
CCGATTAACATCAGGGAAAATACTGATGTTAATCGGGTCTTGATTCGCTTGACGCTGCTG,3.76 z-score,6.09 z-score,6.82 z-score,4.49 z-score,4.93 z-score,5.71 z-score,4.76 z-score
CCGATTAACATCAGCAAATTCCCTGATGTTAATCGGGTCTTGATTCGCTTGACGCTGCTG,3.17 z-score,5.15 z-score,5.81 z-score,2.77 z-score,4.19 z-score,4.34 z-score,4.19 z-score
CCGATTAACATCAGGGAAATACATGATGTTAATCGGGTCTTGATTCGCTTGACGCTGCTG,3.25 z-score,4.47 z-score,4.73 z-score,4.08 z-score,8.18 z-score,4.87 z-score,3.02 z-score
CCGATTAACATCAATTCCCCTGATGATGTTAATCGGGTCTTGATTCGCTTGACGCTGCTG,6.84 z-score,7.45 z-score,9.02 z-score,5.73 z-score,3.81 z-score,4.89 z-score,5.75 z-score
CCGATTAACATCACTTTTCCCCCTGATGTTAATCGGGTCTTGATTCGCTTGACGCTGCTG,6.53 z-score,7.4 z-score,8.95 z-score,10.8 z-score,3.73 z-score,5.27 z-score,6.51 z-score
CCGATTAACATCAGATATTCCCCTGATGTTAATCGGGTCTTGATTCGCTTGACGCTGCTG,7.71 z-score,9.63 z-score,8.71 z-score,8.17 z-score,5.36 z-score,7.31 z-score,5.94 z-score
CCGATTAACATCAGGGACTCCCCTGATGTTAATCGGGTCTTGATTCGCTTGACGCTGCTG,11.3 z-score,9.16 z-score,7.65 z-score,4.68 z-score,10.3 z-score,9.57 z-score,6.03 z-score
CCGATTAACATCAGGGGGATCCATGATGTTAATCGGGTCTTGATTCGCTTGACGCTGCTG,7.42 z-score,5.12 z-score,6.25 z-score,4.25 z-score,7.45 z-score,5.46 z-score,5.74 z-score
CCGATTAACATCAAAATTTCCCATGATGTTAATCGGGTCTTGATTCGCTTGACGCTGCTG,3.99 z-score,6.36 z-score,6.16 z-score,5.2 z-score,4.56 z-score,5.77 z-score,4.79 z-score
CCGATTAACATCAGGGGATTCGATGATGTTAATCGGGTCTTGATTCGCTTGACGCTGCTG,5.58 z-score,5.21 z-score,7.7 z-score,2.24 z-score,3.8 z-score,3.6 z-score,5.33 z-score
CCGATTAACATCACGAAACCCCCTGATGTTAATCGGGTCTTGATTCGCTTGACGCTGCTG,8.57 z-score,6.39 z-score,7.65 z-score,2.69 z-score,8.51 z-score,6.37 z-score,7.11 z-score
CCGATTAACATCAGGGGATTAACTGATGTTAATCGGGTCTTGATTCGCTTGACGCTGCTG,5.48 z-score,6.31 z-score,7.11 z-score,2.99 z-score,8.54 z-score,5.82 z-score,4.93 z-score
CCGATTAACATCAAATTCCCACATGATGTTAATCGGGTCTTGATTCGCTTGACGCTGCTG,2 z-score,3.53 z-score,3.94 z-score,3.33 z-score,4.42 z-score,2.66 z-score,2.85 z-score
CCGATTAACATCAGAAATTCCCCTGATGTTAATCGGGTCTTGATTCGCTTGACGCTGCTG,9.89 z-score,12.3 z-score,13.2 z-score,8.74 z-score,8.87 z-score,8.89 z-score,7.96 z-score
CCGATTAACATCAGGAATTCCCCTGATGTTAATCGGGTCTTGATTCGCTTGACGCTGCTG,11.7 z-score,12.5 z-score,11.7 z-score,7.64 z-score,9.99 z-score,11.5 z-score,7.74 z-score
CCGATTAACATCACGGGATTCCCTGATGTTAATCGGGTCTTGATTCGCTTGACGCTGCTG,6.4 z-score,6.23 z-score,5.14 z-score,2.93 z-score,10.2 z-score,7.3 z-score,4.17 z-score
CCGATTAACATCAGGGGGTTTGATGATGTTAATCGGGTCTTGATTCGCTTGACGCTGCTG,6.11 z-score,4.29 z-score,6.14 z-score,1.61 z-score,5.81 z-score,4.09 z-score,6.03 z-score
CCGATTAACATCAGGGGGGTAACTGATGTTAATCGGGTCTTGATTCGCTTGACGCTGCTG,5.83 z-score,4.16 z-score,4.34 z-score,6.37 z-score,4.31 z-score,4.37 z-score,4.07 z-score
CCGATTAACATCAGGGAATCCCCTGATGTTAATCGGGTCTTGATTCGCTTGACGCTGCTG,14.7 z-score,13.7 z-score,14.6 z-score,6.28 z-score,11 z-score,12.1 z-score,8.34 z-score
CCGATTAACATCAATAATCCCCCTGATGTTAATCGGGTCTTGATTCGCTTGACGCTGCTG,8.84 z-score,8.72 z-score,9.49 z-score,6.87 z-score,8.23 z-score,7.52 z-score,7.52 z-score
CCGATTAACATCAGGATGCCCCCTGATGTTAATCGGGTCTTGATTCGCTTGACGCTGCTG,4.93 z-score,4.06 z-score,2.93 z-score,1.55 z-score,4.63 z-score,5.09 z-score,4.35 z-score
CCGATTAACATCAATGCCCCCCCTGATGTTAATCGGGTCTTGATTCGCTTGACGCTGCTG,5.2 z-score,2.82 z-score,3.53 z-score,5.03 z-score,4.02 z-score,4.04 z-score,4.02 z-score
